BAZ2B block – inhibitors of human BAZ2B bromodomain; AlphaScreen BAZ2B-H3K14Ac peptide displacement; Potency, µM (doses to about 114 µM), actives largely listed as inhibitors; hit rate 4.4% among 360,000; AID 504333; also: nearly all actives have a fitted effect of over 60% in size
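Protein-peptide AlphaScreen: BAZ2B 50 nM, b-H3K14Ac 50 nM, 1x PBS pH 7.4 + 0.01% Tween-20. Preincubation 30 min RT; cpd 30 min RT (top 110 uM); beads 20 min RT, light-protected.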
JMJD2A Tudor – JMJD2A Tudor domain (human) inhibition; O75164; AlphaScreen JMJD2A-Tudor / H3K4me3 peptide binding; Potency, µM (titrated, usually from 114 µM), usual class: inhibitors; hit rate 4.4% among 390,000; AID 504339; also: nearly all actives have a fitted effect of over 50% in size
G9a block – inhibitors of human histone lysine methyltransferase G9a | Q96KQ7 | G9a H3K9 monomethylation, AlphaScreen, 2 h | Potency, µM (titrated, usually from 102 µM), actives largely listed as inhibitors | hit rate 8.8% among 350,000 | AID 504332; also: nearly all actives have a fitted effect of over 75% in size
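Readings reflect AlphaScreen signal from monomethyl-H3K9 antibody detection. HMT at 20 nM; substrate b-H3K9 500 nM; cofactor SAM 20 uM; 2 h RT reaction; compounds tested as titrations in qHTS with 15 min preincubation.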
HP1b binding inh – blocks HP1-beta chromodomain binding to methylated histone tails; P83916; AlphaScreen HP1-beta / biotin-H3K9me3 peptide binding; Potency, µM (series often up to 114 µM), actives largely listed as inhibitors; hit rate 0.56% among 390,000; AID 540317; also: nearly all actives have a fitted effect of over 70% in size
Target sequence (P83916 whole entry, looked up): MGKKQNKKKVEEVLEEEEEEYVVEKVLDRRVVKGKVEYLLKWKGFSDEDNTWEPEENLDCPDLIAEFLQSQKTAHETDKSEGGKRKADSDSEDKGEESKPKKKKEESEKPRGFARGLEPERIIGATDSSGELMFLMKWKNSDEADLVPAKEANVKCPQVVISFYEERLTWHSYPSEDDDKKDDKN
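Compound inhibition of the preformed complex between 50 nM HP1-beta and 50 nM biotinylated H3K9me3 peptide was read by AlphaScreen. Buffer was PBS pH 7.4 with 0.01% Tween-20. Incubations ran 30 min at room temperature, with 10 ug/mL donor/acceptor beads.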
PLK1 PBD inh – blocks phosphopeptide binding to human PLK1 polo-box domain. Plk1 PBD binding of FITC phosphopeptide, fluorescence polarization. AID 720504. hit rate 2.8% among 360,000. P53350. Potency, µM, actives largely listed as inhibitors; also: series mostly up to about 57 µM; nearly all actives have a fitted effect of over 65% in size
PI5P4Ka inh – blocks human PI5P4K alpha kinase activity; P48426; hit rate 1.2% among 330,000; PI5P4Kalpha enzyme, ADP-Glo luminescence, 60 min; active compounds read low; max response, %; AID 652105; active = max response of -50% or lower; inconclusive = between -30% and -50%; inactive = -30% or higher; also: value at the top dose of about 77 µM
Target sequence (P48426 whole entry, looked up): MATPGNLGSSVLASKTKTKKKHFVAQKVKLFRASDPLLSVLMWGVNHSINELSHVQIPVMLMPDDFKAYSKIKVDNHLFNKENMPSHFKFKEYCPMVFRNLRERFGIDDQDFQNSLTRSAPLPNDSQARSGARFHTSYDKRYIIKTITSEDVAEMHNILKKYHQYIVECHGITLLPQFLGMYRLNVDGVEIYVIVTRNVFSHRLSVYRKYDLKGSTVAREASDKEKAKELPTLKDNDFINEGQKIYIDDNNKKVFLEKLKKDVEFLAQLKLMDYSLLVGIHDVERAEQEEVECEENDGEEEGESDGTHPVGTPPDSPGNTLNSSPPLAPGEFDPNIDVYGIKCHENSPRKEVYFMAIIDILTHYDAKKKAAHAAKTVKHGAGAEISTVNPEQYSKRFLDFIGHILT
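Compounds were pin-transferred onto PI5P4Kalpha and substrate in HEPES pH 7.4 buffer with EGTA, CHAPS and 5% DMSO. ATP (5 microM final) started the reaction, which ran 60 minutes at room temperature before ADP-Glo detection.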
Numbers stand for hits; – = inactive; ? = inconclusive; · = not tested or not shown; ! = not active in a repeat; [ ] = remark or other dose. Hits are enriched below; roughly 12% of the tested compounds scored in any of these assays. Unless noted, calls follow the shape of the dose curve; as a rule, active = well fitted curve in the direction sought with a large enough effect; inconclusive = small, poorly fitted or top-dose-only effect, or another doubt; inactive = no such curve, though single readings can be large; an effect the other way counts as inactive or inconclusive.

SMILES	BAZ2B block	JMJD2A Tudor	G9a block	HP1b binding inh	PLK1 PBD inh	PI5P4Ka inh
CNC(=O)Oc1ccc2c(c1)[C@]1(C)CCN(C)[C@@H]1N2C	–	–	45µM!	–	–	–
CCOC(=O)c1c(C)[nH]c(C)c1S(=O)(=O)N1CCC(C(=O)N2CCN(c3ccc(Cl)cc3)CC2)CC1	?	?	–	–	·	·
Cc1ccc(N2C(=O)NC(=O)/C(=C\c3ccc(N4CCOCC4)cc3)C2=O)cc1	–	–	?	–	6µM	?
Cc1[nH]c2ccc(OC(F)(F)F)cc2c1CCNCc1cccc([N+](=O)[O-])c1	50µM	7.1µM	50µM	?	–	–
Nc1ccc(Oc2cccc(Oc3ccc(N)cc3)c2)cc1	40µM	?	45µM	?	–	–
O=C(N/N=C/c1c(O)n(CCc2ccc(F)cc2)c(=O)[nH]c1=O)c1ccccc1	–	?	–	–	–	–
CN(CC(=O)Nc1ccc(N2CCOCC2)cc1)CC(=O)Nc1cccc(C#N)c1	?	–	?	–	–	–
Cc1ccc(-n2c(O)c(/C=N/NC(=O)c3ccncc3)c(=O)[nH]c2=O)cc1C	50.1µM	56.2µM	?	–	–	–
O=C(c1ccco1)N1CCN(C(=O)c2ccc(COc3ccc(Cl)cc3Cl)o2)CC1	·	89.1µM	·	–	–	?
COc1ccc2c3c1OC1C(O)C=CC4C(C2)[N+](C)(C)CCC341 (centres undefined)	22µM	16µM	7.9µM	?	?	?
Cc1ccc(NC(=O)COC(=O)/C=C/c2ccco2)cc1S(=O)(=O)N(C)C	?	?	14µM	–	–	–
CCOc1cccc(CNCCc2c(C)[nH]c3ccc(OC(F)(F)F)cc23)c1O	35µM	40µM	10µM	?	–	–
Oc1ccc(C2=CCNCC2)cc1O	·	10µM	·	?	·	·
CC(=O)Nc1ccc2c(c1)CC1(C(=O)N(C)C(=O)N(C)C1=O)C1CCCN21 (centres undefined)	–	–	35.5µM	–	–	–
Cc1ccc(N2C(=O)NC(=O)/C(=C/c3cnc(-c4ccccc4)nc3)C2=O)cc1C	–	79.4µM	10µM	–	4.23µM	-51.7
CSc1ncc(C(=O)Nc2ccc(Cl)cc2C(=O)c2ccccc2)c(C)n1	–	–	–	–	·	·
S=c1[nH]nc(-c2ccco2)n1-c1cccc2ccccc12	–	39.8µM	?	–	–	–
COc1ccc2c(c1)c(C(=O)CN1CCN(C)CC1)c(C)n2Cc1ccccc1	–	–	?	–	–	–
COc1cccc(N2CCN(Cc3cccc(Cl)c3)CC2)c1	?	?	?	–	–	·
CC(C)(C)OC(=O)NNC(=S)NC1CCCCC1	–	–	25µM	–	–	–
OC(COCc1ccc(Cl)cc1)CN1CC=C(c2ccccc2)CC1 (centres undefined)	50.1µM	1.12µM!	?	?	–	–
CC[C@@]1(O)C(=O)OCc2c1cc1n(c2=O)Cc2cc3ccccc3nc2-1	–	–	44.7µM!	–	·	·
CCOC(=O)[C@]12Cc3ccccc3[C@H]1N(Cc1ccccc1)C(=O)c1ccccc12	·	–	·	–	–	–
CC(C)CS(=O)(=O)C1=NN2C(=N)/C(=C\c3ccc(OC(=O)c4ccco4)cc3)C(=O)N=C2S1	?	–	·	–	21.2µM	-84.0
COc1ccccc1/C=C1\C(=O)NC(=S)N(c2ccccc2)C1=O	–	28.2µM	28.2µM	–	15µM	-55.1
SMILES	BAZ2B block	JMJD2A Tudor	G9a block	HP1b binding inh	PLK1 PBD inh	PI5P4Ka inh
Nc1ccc2c(c1)Cc1ccccc1-2	50.1µM	?	?	?	–	–
C[N+](C)(C)c1ccccc1	–	?	20µM	–	–	–
Clc1ccc(CNCCc2ccc3c(c2)OCO3)cc1	44.7µM	25.1µM	79.4µM	–	–	–
COc1ccc(-c2nc(CN3C(=O)CN=C(c4ccccc4)c4ccccc43)c(C)o2)cc1OC	?	–	–	–	·	·
COc1ccc(NS(=O)(=O)c2ccc(OCC(=O)N3CCN(C)CC3)cc2)cc1Cl	–	–	79.4µM	–	–	–
c1ccc(CN2CCCC3(CCNCC3)C2)cc1	·	·	–[12.7 µM]	·	·	·
Nc1c(C(=O)Nc2cccc(Br)c2)sc2nc3c(cc12)N1CCC3CC1	–	?	12.6µM	–	·	·
CC(C)[C@@]1(NC(=O)[C@@H]2C[C@@H]3c4cccc5[nH]cc(c45)C[C@H]3N(C)C2)O[C@@]2(O)[C@@H]3CCCN3C(=O)[C@H](Cc3ccccc3)N2C1=O	39.8µM	–	?	–	–	–
c1cc2c(c(N3CCNCC3)c1)OCCO2	·	·	–	·	·	·
COc1ccccc1NC(=O)Cn1c(=O)n(-c2cccc(Cl)c2)c(=O)c2sc3ccccc3c21	–	–	–	–	·	·
CCOC(=O)c1ccc(N2C(=O)c3n[nH]c(-c4cccs4)c3C2c2ccc(Cl)cc2Cl)cc1 (centres undefined)	·	?	–	–	·	·
O=c1[nH]c(=O)n([C@H]2C[C@H](O)[C@@H](CO)O2)cc1/C=C/Br	·	·	–[12.7 µM]	·	·	·
COC(C/C=C/C=C/CC/C=C\CC(C)/C=C\C(=C/C(=O)O)CC(=O)O)/C(C)=C\C=C(/C)C(=O)O (centres undefined)	·	·	–	·	·	·
O=C(CNC(=O)c1cccs1)NCC(=O)OCC(=O)c1ccc([N+](=O)[O-])cc1	·	–	45µM	–	–	–
CC1CCCCN1CCNS(=O)(=O)c1ccc2c(c1)oc(=O)n2C (centres undefined)	–	–	?	–	–	–
COc1ccc(C2C=C(c3ccccc3)Nc3nc(NC(=O)/C=C/c4ccccc4Cl)nn32)cc1 (centres undefined)	–	–	?	–	·	·
COc1ccccc1N1C(=O)NC(=O)/C(=C\c2cnn(-c3ccccc3)c2)C1=O	–	?	8.91µM	–	3.36µM	?
FC(F)(F)c1ccc(CNCCc2ccc3c(c2)OCO3)cc1	79.4µM	56.2µM	22.4µM	–	–	–
CC(C)[C@@]1(NC(=O)[C@@H]2C[C@H]3c4cccc5[nH]cc(c45)C[C@@H]3N(C)C2)O[C@]2(O)[C@H]3CCCN3C(=O)CN2C1=O	·	·	–[21.5 µM]	·	·	·
CN1C(=O)C(=Cc2ccccc2OCc2ccc(C(=O)O)cc2)C(=O)N(C)C1=O	–	–	?	–	12µM	–
O=C1CC(=O)N(Cc2ccccc2)C(=O)N1	·	–	·	–	–	–
Cc1oc(-c2ccc(Cl)cc2)nc1CN1C(=O)CN=C(c2ccccc2)c2ccccc21	–	–	–	–	·	·
C=C1[C@@H](C)[C@H]2[C@H](Cc3ccccc3)NC(=O)[C@]23[C@H](OC(C)=O)/C=C/[C@](C)(O)C(=O)[C@@H](C)C/C=C/[C@H]3[C@@H]1O	·	·	–	·	·	·
COc1ccccc1NC(=O)Oc1cccc(OC(=O)c2ccccc2)c1	–	–	70.8µM	–	–	–
C[C@H]1OC[C@@H](C[N+](C)(C)C)O1	–	?	1.58µM	–	–	–
ClC1=C(Cl)C2(Cl)C3C4CC(C5OC45)C3C1(Cl)C2(Cl)Cl (centres undefined)	·	·	–[12.7 µM]	·	·	·
CC1CCN2c3nc4ccccn4c(=O)c3CC3(C(=O)N(C)C(=O)N(C)C3=O)C2C1 (centres undefined)	–	–	–	–	–	·
CN1C(=O)C(=Cc2ccccc2OCc2ccccc2Cl)C(=O)N(C)C1=O	–	–	–	–	3µM	–

Screening results as filed in PubChem BioAssay.
